Several values for one entry are separate records, joined by “and”; a condition that tells them apart may be missing. Equal values may be shown once. Records with an inconclusive call do not appear. Activity calls are given as the source filed them.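 How the source made its calls, unless noted: active means GFP signal, as percent of the solvent control, above the screen mean plus 3 SD, about 149; inconclusive means no reading because the compound's own fluorescence upset strain identification; inactive means the rest.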

Assay [1] can be described thus: rapamycin-like changes in RPL19A-GFP expression – cell-based, S. cerevisiae, multiplex flow cytometry, primary screen (AID 1862; in the data active means percent of DMSO control GFP below about 86%;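 further: lower values mimic rapamycin by blocking the RPL19A rise seen in DMSO cells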). The following applies: S. cerevisiae RPL19A-GFP strain, flow cytometry fluorescence, 3 h; at 10 µM; stronger effect = lower value. On the technique in general: Flow cytometry measures light scatter and fluorescence of single cells or particles in a stream.

The nature of assay [2]: TOR pathway GLN3 branch reporter MEP2-GFP changes – S. cerevisiae, multiplex flow cytometry, primary screen (AID 1867;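 active means GFP response, as percent of the DMSO control, above the screen-wide mean plus 3 SD, about 139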;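 further: median GFP channel fluorescence of barcode-gated MEP2-GFP cells measured by flow cytometry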). The settings on record: S. cerevisiae MEP2-GFP strain, 3 h, at 10 µM, stronger effect = higher value, 100% means same as DMSO wells.
Assay [3] can be described thus: TOR pathway RTG branch CIT2 reporter changes – S. cerevisiae, GFP fusion, multiplex flow cytometry, primary screen (AID 1870;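 active means percent response above a set limit, the screen-wide mean plus 3 SD, cut at about 130% in these data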;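 further: barcoded CIT2-GFP strain pooled with four other GFP strains with rapamycin as positive control; median GFP fluorescence per well over plate mean of DMSO wells so 100% = DMSO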). The settings on record: S. cerevisiae CIT2-GFP expression, 3 h, at 10 µM, stronger effect = higher value.
Assay [4] is described as follows: TOR pathway LAP4-GFP level changes – S. cerevisiae, multiplex flow cytometry, primary screen (AID 1873). The settings on record: S. cerevisiae LAP4-GFP expression, 3 h, at 10 µM, stronger effect = higher value.
Assay [5] in a line: yeast AGP1-GFP level changes, GLN3 branch – cell-based, multiplex flow cytometry, S. cerevisiae, primary screen (AID 1887;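 active means GFP signal above the screen-wide mean plus 3 SD, that is over about 124.5% of the solvent control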;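 further: AGP1-GFP fusion strain of S. cerevisiae within a five-strain barcoded multiplex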). The settings on record: 3 h, at 10 µM, stronger effect = higher value.
Assay [6] can be described thus: reduced mouse 2C T cell binding to pMHC/ICAM-1 vesicles – MLPCN validation set, flow cytometry, LFA-1/ICAM-1 modulator project, pilot screen (AID 2523;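 active means response below a set limit, under 55% cells CD8-positive and vesicle-bound, and CD8 cells' 90th-percentile brightness under 279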;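 on vesicle binding response: mean PE anti-B7-1 fluorescence of CD8+ cells relative to row control; 100% = QL9-loaded vesicles with DMSO vehicle in the same plate row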). The following applies: 2C mouse CD8+ T cells, at 7 µM, stronger effect = lower value; double positive events: measured here: CD8+/vesicle+ event percentage.
The target in assay [7] is Integrin beta-1 (Homo sapiens) + Integrin alpha-4 (Homo sapiens) (UniProt P13612+P05556). Briefly: alpha4beta1 integrin LIBS antibody binding reduction – U937 cells, HUTS-21 mAb, flow cytometry, validation set, VLA-4 allosteric modulator project, pilot screen (AID 2674;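 active means inhibition above 50%, about 3 SD of the validation set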;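 further: antibody binding induced by the VLA-4 ligand LDV present at three times its Kd; 0% = LDV ligand with antibody and no compound and 100% = antibody without LDV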). The following applies: HUTS-21 LIBS mAb binding, at 6.7 µM, stronger effect = higher value, binding induced by LDV ligand.

Assay [8] can be described thus: calorie-restriction mimetic ROS inhibitors, yeast – validation compound set, pilot screen (AID 2706;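 active means superoxide response below 65% of plate, a cut near 3 SD across the whole screen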;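 further: yeast exposed to compound for one week at 30 degrees C before staining; 100% = mean of all compound wells on the same plate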). The following applies: S. cerevisiae aging, superoxide DHE fluorescence; at 10 µM; stronger effect = lower value.
The target of assay [9] is Beta-adrenergic receptor kinase 1 (Homo sapiens) (UniProt P25098). The assay is described as follows: GRK2 binders displacing RNA aptamer, biochemical, validation, human GRK2, bead flow cytometry (AID 488806;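 active means aptamer binding inhibition above 30%, about 3 SD of noise from non-fluorescent compounds; inactive means inhibition at or below 30%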). The following applies: bead-bound GRK2, FAM-aptamer displacement, at 10 µM, stronger effect = higher value.
Assay [10] has as its target Beta-2 adrenergic receptor (Homo sapiens) (UniProt P07550). Briefly: agonist-induced loss of surface beta2AR – cell-based, FAP fluorogen, flow cytometry, validation set, pilot screen (AID 504459;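 active means percent response above 42, roughly 3 SD of non-fluorescent test compounds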;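 further: agonist-driven loss of surface beta2AR via internalization measured by FAP dye flow cytometry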). The following applies: Am2.2-beta2AR cells, at 10 µM, stronger effect = higher value.
The target of assay [11] is AP-2 complex subunit beta (Homo sapiens) (UniProt P63010). Briefly: beta-arrestin/AP2 interaction blockers – biochemical, validation set, GST-AP2 beads, flow cytometry, pilot screen (AID 504541;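 active means inhibition above 54%, about 3 SD of non-fluorescent compounds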;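 further: AP2 carries R879A mutation and is captured from E. coli lysate; bead-bound FITC arrestin peptide fluorescence measuring arrestin peptide binding to AP2; 0% = DMSO wells and 100% = excess unlabeled arrestin peptide control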). The settings on record: FITC arrestin peptide, at 10 µM, stronger effect = higher value, AP2 beta2 appendage fragment, R879A mutant.
Assay [12] in a line: cytosolic pH regulators acting via V-ATPase – S. cerevisiae, pHLuorin, HTS validation (AID 504600; in the data active means response above about 15%;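 further: plate controls were DMSO for no effect and reference compound for full effect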). The following applies: V-ATPase proton transport, at 10 µM, stronger effect = higher value.
Assay [13] relates to anti-desmoglein-3 scFv antibody binding to human DSG3. Briefly: blockers of pathogenic pemphigus antibody–desmoglein-3 binding – biochemical, validation compound set, bead-based, flow cytometry, pilot screen (AID 588368;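 active means binding below the plate cutoff, the plate median minus 3 SD, with a reading above zero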;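 further: signal is the median channel fluorescence of bead-bound GFP antibody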). The following applies: Protein G beads, DSG3-Fc, scFv-GFP binding, at 10 µM, stronger effect = lower value.
A short description of assay [14]: Nile Red efflux blockade in pump-expressing yeast – validation compound set, multiplex, phenotypic, pilot screen (AID 588506;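 active means efflux inhibition above 0.42, the validation set average plus 4 SD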;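 further: Nile Red retained in cells so higher fluorescence means more efflux inhibition; 0 = negative control wells and 1 = enniatin B 25 µM full block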). The following applies: S. cerevisiae pump-expressing triplex, Nile Red efflux flow cytometry; at 10 µM; stronger effect = higher value; the pumps come from Candida albicans.
The target of assay [15] is ATP-binding cassette sub-family B member 6 (Homo sapiens) (UniProt Q9NP58). The assay is described as follows: blockers of ABCB6-driven porphyrin uptake – K562-ABCB6 cells, flow cytometry, validation set, pilot screen (AID 588550;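 active means inhibition above the screen-wide mean plus 3 SD, about 51%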;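 further: 0% = DMSO wells and 100% = benzethonium chloride 70 µM positive control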). The settings on record: K562-ABCB6 porphyrin accumulation, 1 h, at 10 µM, stronger effect = higher value.
Assay [16] can be described thus: AML differentiation inducers, ER-HoxA9 marrow cells – cell-based, GFP/MAC1 double positive, flow cytometry, validation set, primary screen (AID 588685;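 active means differentiation response of at least 50%, scaled between solvent and reference control, from cells with both markers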;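 further: compound exposure lasts four days before antibody staining and flow analysis; 0% = DMSO wells and 100% = 5 µM fulvestrant positive control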). The following applies: stronger effect = higher value, normalized: vehicle 0, fulvestrant 100.

Sequence of AP-2 complex subunit beta (Homo sapiens) (P63010 whole entry, looked up, the tested form may be a part, one chain of several): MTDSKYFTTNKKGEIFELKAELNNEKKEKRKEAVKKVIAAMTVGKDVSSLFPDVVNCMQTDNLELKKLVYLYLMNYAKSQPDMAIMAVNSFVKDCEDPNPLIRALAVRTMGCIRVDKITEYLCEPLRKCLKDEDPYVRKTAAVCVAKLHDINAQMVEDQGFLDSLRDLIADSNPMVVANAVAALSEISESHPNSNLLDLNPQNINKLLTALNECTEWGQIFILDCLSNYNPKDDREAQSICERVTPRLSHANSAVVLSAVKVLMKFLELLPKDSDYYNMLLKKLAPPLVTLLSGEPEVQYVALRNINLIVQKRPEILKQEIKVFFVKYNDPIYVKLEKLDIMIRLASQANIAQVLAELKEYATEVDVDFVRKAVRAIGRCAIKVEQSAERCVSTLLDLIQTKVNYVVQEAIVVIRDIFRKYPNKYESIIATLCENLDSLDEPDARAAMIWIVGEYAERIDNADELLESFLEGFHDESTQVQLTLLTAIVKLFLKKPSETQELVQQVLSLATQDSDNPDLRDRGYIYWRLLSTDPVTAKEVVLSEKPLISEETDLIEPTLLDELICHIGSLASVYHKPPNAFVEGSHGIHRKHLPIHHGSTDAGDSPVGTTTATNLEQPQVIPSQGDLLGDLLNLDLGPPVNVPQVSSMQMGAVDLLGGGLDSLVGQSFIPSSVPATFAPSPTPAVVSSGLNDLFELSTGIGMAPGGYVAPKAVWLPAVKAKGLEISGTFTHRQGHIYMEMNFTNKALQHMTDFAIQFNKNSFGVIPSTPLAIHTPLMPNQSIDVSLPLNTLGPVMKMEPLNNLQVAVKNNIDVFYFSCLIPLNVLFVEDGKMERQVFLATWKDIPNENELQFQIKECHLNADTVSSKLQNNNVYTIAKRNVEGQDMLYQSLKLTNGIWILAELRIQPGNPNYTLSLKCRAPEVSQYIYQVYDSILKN
Sequence of Integrin beta-1 (Homo sapiens) + Integrin alpha-4 (Homo sapiens) (P05556 whole entry, looked up): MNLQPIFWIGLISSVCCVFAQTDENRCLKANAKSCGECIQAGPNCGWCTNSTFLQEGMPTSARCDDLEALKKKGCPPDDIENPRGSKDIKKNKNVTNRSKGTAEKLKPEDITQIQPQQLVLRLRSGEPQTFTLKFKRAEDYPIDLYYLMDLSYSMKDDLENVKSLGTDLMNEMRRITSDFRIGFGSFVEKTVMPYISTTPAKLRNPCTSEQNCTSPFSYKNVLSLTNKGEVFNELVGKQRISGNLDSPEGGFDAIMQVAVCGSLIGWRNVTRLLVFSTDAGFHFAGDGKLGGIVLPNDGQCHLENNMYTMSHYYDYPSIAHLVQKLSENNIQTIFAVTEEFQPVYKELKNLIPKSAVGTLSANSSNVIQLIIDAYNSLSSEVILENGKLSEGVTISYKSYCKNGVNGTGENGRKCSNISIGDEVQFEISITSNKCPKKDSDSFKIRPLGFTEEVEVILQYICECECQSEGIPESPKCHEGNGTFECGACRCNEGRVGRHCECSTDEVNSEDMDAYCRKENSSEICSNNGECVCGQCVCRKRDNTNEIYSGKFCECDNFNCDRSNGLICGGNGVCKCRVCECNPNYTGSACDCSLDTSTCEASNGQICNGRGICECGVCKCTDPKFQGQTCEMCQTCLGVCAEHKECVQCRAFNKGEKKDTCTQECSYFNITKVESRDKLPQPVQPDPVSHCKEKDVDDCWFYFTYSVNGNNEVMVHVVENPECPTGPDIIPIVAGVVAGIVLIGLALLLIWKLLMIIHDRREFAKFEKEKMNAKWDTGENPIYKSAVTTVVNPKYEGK
Sequence of Integrin beta-1 (Homo sapiens) + Integrin alpha-4 (Homo sapiens) (P13612 whole entry, looked up): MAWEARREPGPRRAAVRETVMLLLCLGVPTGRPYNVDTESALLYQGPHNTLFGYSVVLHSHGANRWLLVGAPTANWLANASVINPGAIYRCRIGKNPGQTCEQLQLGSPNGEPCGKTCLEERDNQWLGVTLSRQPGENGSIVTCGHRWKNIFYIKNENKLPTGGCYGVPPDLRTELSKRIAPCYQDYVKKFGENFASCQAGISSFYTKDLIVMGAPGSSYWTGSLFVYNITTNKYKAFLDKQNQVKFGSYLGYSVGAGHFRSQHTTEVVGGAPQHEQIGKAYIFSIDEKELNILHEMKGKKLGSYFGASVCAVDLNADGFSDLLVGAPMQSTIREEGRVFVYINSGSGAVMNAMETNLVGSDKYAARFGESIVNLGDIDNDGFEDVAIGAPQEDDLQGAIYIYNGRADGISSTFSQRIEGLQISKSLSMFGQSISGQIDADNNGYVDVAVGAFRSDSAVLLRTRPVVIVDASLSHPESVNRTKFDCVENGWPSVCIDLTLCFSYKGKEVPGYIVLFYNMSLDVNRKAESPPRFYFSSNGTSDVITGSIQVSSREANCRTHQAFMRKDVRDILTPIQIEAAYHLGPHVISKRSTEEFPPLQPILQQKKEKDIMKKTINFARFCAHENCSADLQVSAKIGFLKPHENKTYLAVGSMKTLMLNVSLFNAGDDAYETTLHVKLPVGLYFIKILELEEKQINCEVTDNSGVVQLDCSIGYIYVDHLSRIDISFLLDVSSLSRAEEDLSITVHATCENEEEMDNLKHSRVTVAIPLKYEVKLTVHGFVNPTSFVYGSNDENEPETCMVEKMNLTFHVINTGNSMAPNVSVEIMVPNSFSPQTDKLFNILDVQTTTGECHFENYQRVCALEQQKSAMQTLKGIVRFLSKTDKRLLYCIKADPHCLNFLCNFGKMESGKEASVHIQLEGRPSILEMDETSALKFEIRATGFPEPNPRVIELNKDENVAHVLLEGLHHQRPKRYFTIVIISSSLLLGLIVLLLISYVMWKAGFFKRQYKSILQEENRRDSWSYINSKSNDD
Sequence of Beta-adrenergic receptor kinase 1 (Homo sapiens) (P25098 whole entry, looked up): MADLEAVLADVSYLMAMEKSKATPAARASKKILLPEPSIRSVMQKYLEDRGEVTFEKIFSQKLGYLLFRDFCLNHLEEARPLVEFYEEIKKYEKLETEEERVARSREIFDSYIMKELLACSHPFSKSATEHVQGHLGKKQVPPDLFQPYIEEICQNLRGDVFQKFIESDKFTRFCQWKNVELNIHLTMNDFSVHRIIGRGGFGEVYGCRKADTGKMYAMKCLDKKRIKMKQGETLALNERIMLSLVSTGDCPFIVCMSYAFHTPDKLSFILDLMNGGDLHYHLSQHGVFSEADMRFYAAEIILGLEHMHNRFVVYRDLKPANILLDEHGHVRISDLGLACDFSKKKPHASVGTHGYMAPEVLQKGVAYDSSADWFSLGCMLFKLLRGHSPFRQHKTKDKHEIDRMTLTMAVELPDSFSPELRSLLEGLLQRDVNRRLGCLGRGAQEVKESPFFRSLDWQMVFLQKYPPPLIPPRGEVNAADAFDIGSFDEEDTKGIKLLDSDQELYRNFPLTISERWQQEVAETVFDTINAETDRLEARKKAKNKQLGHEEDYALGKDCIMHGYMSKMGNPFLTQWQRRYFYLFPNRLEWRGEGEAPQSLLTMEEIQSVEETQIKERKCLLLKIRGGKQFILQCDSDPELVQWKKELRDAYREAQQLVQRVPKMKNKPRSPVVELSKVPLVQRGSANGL
Sequence of Beta-2 adrenergic receptor (Homo sapiens) (P07550 whole entry, looked up): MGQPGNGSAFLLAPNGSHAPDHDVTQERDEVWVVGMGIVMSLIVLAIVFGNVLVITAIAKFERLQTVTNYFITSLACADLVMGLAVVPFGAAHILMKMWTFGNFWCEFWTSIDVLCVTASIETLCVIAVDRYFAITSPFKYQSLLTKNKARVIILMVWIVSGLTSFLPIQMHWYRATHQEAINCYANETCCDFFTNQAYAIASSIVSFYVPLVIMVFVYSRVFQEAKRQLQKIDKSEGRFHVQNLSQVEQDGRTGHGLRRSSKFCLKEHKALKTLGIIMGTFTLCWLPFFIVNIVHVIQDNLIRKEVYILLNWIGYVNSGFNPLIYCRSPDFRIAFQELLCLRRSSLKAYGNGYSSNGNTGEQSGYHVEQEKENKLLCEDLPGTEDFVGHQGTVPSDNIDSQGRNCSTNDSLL
Sequence of ATP-binding cassette sub-family B member 6 (Homo sapiens) (Q9NP58 whole entry, looked up): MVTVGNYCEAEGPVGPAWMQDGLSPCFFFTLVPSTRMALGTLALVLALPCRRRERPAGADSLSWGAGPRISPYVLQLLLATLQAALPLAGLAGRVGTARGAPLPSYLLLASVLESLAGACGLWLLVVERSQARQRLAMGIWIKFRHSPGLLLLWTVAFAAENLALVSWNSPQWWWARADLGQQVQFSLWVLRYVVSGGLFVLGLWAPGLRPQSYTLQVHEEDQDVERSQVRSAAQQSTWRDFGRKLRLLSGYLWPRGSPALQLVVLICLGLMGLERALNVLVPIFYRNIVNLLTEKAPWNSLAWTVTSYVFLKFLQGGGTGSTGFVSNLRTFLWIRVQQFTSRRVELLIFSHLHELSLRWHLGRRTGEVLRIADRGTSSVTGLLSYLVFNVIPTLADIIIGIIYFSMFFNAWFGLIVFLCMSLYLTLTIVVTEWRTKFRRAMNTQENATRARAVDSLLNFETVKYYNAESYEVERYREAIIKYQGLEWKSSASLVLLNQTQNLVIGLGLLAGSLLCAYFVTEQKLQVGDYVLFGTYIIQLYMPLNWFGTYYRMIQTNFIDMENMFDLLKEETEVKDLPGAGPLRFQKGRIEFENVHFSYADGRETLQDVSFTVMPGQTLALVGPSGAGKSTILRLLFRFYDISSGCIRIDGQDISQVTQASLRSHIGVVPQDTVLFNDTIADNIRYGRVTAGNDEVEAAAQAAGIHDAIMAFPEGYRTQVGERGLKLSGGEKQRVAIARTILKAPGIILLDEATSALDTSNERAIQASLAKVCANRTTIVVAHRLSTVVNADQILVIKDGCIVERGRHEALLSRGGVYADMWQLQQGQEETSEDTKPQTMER

The inhibition is the drop in the measured response relative to a control, in per cent. For the compound `O=C(O)c1ccc(N2C(=O)/C(=C\c3ccccc3)N=C2c2ccccc2)cc1`, the percent of DMSO control GFP in assay [1] was 103% (inactive). For the same compound, the GFP response vs DMSO in [2] is 106% (inactive); in assay [4] it was 110% (inactive). In addition, the percent response of DMSO control in assay [3] was 99.7% (inactive). In addition, the GFP response, % of DMSO in assay [5] was 98% (inactive). Besides, the double positive events in assay [6] stood at 58.6%. For the same compound, the vesicle binding response in [6] was 120% (inactive). Further, the inhibition in assay [7] is -5.11% (inactive); in assay [11], -10.8% (inactive); in [15] it was -15% (inactive). The superoxide response (% of plate) in assay [8] was 111% (inactive). Also, the aptamer binding inhibition in assay [9] is 2% (inactive). The response in [10] was -17.4% (inactive); in assay [12], -0.35% (inactive). Further, the binding (% of control) in assay [13] is 98.1% (inactive). In addition, the efflux inhibition (fraction of control) in assay [14] was -0.2 (inactive). For the same compound, in assay [16], the differentiation response is -0.18% (inactive).

For `CCOCC(=O)Nc1ccccc1C(=O)N1CCOCC1`, the percent of DMSO control GFP in assay [1] was 97% (inactive). Also, the GFP response vs DMSO was 130% (inactive) in assay [2] and 88.6% (inactive) in [4]. Further, the percent response of DMSO control in assay [3] is 114% (inactive). In addition, the GFP response, % of DMSO in [5] is 87.7% (inactive). For the same compound, the double positive events in assay [6] worked out at 67.2%. For the same compound, the vesicle binding response in [6] is 182% (inactive). Also, the inhibition was -2.27% (inactive) in [7] and 14.3% (inactive) in assay [11]. Further, the superoxide response (% of plate) in [8] was 96.8% (inactive). The aptamer binding inhibition in [9] is 6% (inactive). In addition, the figures for the response in [10] and in assay [12] were 2.34% (inactive) and -3.44% (inactive), respectively. Further, the binding (% of control) in [13] was 100% (inactive). Besides, the efflux inhibition (fraction of control) in [14] is 0.23 (inactive). Moreover, the differentiation response in [16] was 0% (inactive).

With `CSCC[C@H](NC(=O)NC1CCCC1)C(=O)O`, the percent of DMSO control GFP in [1] is 89.8% (inactive). The GFP response vs DMSO in [2] is 113% (inactive); in assay [4], 75.4% (inactive). The percent response of DMSO control in assay [3] is 99.2% (inactive). Besides, the GFP response, % of DMSO in assay [5] is 89.6% (inactive). The compound also came in with a double positive events in assay [6] of 70.2%. The vesicle binding response in assay [6] is 233% (inactive). The inhibition is 8.4% (inactive) in assay [7], -9.17% (inactive) in assay [11] and 13% (inactive) in assay [15]. Besides, in [8], the superoxide response (% of plate) is 113% (inactive). In assay [9], the aptamer binding inhibition is 3% (inactive). The response in assay [10] is -7.36% (inactive); in [12] it was 1.23% (inactive). Also, in [13], the binding (% of control) was 101% (inactive). In addition, the efflux inhibition (fraction of control) in assay [14] is 0.34 (inactive). Further, in assay [16], the differentiation response was 0.82% (inactive).

On to `COc1ccc2c(c1)[N+](C)(C)C(C)(C)C=C2C`, for which the percent of DMSO control GFP in assay [1] was 105% (inactive). Moreover, the GFP response vs DMSO in [2] was 96.2% (inactive); in [4], 90.1% (inactive). The percent response of DMSO control in assay [3] was 111% (inactive). Moreover, the GFP response, % of DMSO in assay [5] is 99.9% (inactive). Also, the double positive events in assay [6] worked out at 70.1%. Moreover, in [6], the vesicle binding response was 953% (inactive). Also, the results for the inhibition in [7], in assay [11] and in assay [15] were 15.1% (inactive), -11.1% (inactive) and 5% (inactive), respectively. Besides, the superoxide response (% of plate) in assay [8] is 103% (inactive). The aptamer binding inhibition in assay [9] was 2% (inactive). The response in [10] was -8.39% (inactive); in [12], -1.92% (inactive). Besides, in [13], the binding (% of control) is 95.6% (inactive). In addition, in assay [14], the efflux inhibition (fraction of control) is -0.04 (inactive). In [16], the differentiation response was 12.9% (inactive).

Turning to `CC1(C)S[C@@H]2[C@H](NC(=O)[C@H](N)c3ccccc3)C(=O)N2[C@H]1C(=O)O`, the percent of DMSO control GFP in [1] was 94.2% (inactive) and 101% (inactive). Moreover, the GFP response vs DMSO in assay [2] was 112% (inactive) and 102% (inactive); in assay [4], 73.2% (inactive) and 108% (inactive). Also, the percent response of DMSO control in [3] is 110% (inactive) and 102% (inactive). Further, in assay [5], the GFP response, % of DMSO is 93.1% (inactive) and 112% (inactive). The double positive events in assay [6] is 68.4% and 59.6%. Also, in [6], the vesicle binding response was 234% (inactive) and 191% (inactive). Also, the inhibition in assay [7] was 6.46% (inactive) and 15.1% (inactive); in assay [11] it was 0.2% (inactive) and -9.24% (inactive); in assay [15] it was 4% (inactive) and 0% (inactive). Moreover, in assay [8], the superoxide response (% of plate) is 95.9% (inactive) and 95% (inactive). Besides, the aptamer binding inhibition in assay [9] is 4% (inactive) and 7% (inactive). Further, the response is -4.57% (inactive) and -17.9% (inactive) in assay [10]; 4.43% (inactive) and -37.5% (inactive) in assay [12]. Also, the binding (% of control) in [13] was 108% (inactive) and 102% (inactive). In addition, in assay [16], the differentiation response is -1.64% (inactive) and -7.94% (inactive).
